Screening results deposited in PubChem BioAssay by National Center for Advancing Translational Sciences (NCATS).
An excerpt weighted towards active compounds, which were near 18% of everything screened.
DT40 TDP1 no CPT: qHTS for Inhibitors of human tyrosyl-DNA phosphodiesterase 1 (TDP1): qHTS in cells in absence of CPT. hit rate 15% among 420,000. Potency, µM (series often up to 46.2 µM), hits mostly inhibitors. DT40 Tdp1-/- hTDP1 cells, no CPT, ATP luminescence, 48 h; note: nearly all actives have a fitted effect of over 55% in size
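Chicken DT40 Tdp1-/- cells complemented with human TDP1, screened without camptothecin (DMSO vehicle only), 400 cells/well. Compounds pin-transferred, cells incubated at 37 °C for at least 48 hr. Growth read as ATP-dependent luminescence (CellTiter-Glo, 30 min at RT).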
TDP1 block: inhibitors of human tyrosyl-DNA phosphodiesterase TDP1; Q9NUW8; recombinant TDP1, AlphaScreen DNA substrate cleavage; Potency, µM (highest dose often 130 µM), hits mostly inhibitors; hit rate 0.28% among 350,000; AID 485290; note: nearly all actives have a fitted effect of over 40% in size
Target sequence (Q9NUW8 whole entry, looked up): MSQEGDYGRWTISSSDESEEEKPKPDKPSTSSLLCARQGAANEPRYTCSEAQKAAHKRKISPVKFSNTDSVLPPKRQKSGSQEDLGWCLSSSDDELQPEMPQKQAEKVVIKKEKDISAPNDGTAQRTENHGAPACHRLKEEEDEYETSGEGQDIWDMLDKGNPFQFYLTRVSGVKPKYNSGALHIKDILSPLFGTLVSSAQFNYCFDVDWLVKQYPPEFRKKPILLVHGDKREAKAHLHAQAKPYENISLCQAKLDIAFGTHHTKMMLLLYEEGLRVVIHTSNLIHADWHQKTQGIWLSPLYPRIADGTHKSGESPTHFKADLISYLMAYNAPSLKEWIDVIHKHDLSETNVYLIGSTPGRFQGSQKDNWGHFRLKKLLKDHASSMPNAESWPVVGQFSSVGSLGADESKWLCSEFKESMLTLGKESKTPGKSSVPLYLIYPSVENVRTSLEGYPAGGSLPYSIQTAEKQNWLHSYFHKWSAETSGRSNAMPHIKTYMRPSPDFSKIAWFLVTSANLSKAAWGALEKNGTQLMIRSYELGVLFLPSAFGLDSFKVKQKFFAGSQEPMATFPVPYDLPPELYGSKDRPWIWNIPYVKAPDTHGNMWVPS
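Compounds were preincubated with Tdp1 (1 nM final) for 15 min at room temperature before substrate (15 nM final) started a 5 min reaction; beads (10 ug/ml final) were then added for 10 min before AlphaScreen detection.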
PLK1 PBD block: inhibitors of human PLK1 polo-box domain binding. Plk1 PBD binding of FITC phosphopeptide, fluorescence polarization. hit rate 2.8% among 360,000. P53350. Potency, µM, hits mostly inhibitors; note: series mostly up to about 57 µM; nearly all actives have a fitted effect of over 65% in size
GCN5L2 inh: inhibitors of human GCN5L2 histone acetyltransferase; Potency, µM (doses to about 58.9 µM), actives largely listed as inhibitors; hit rate 0.21% among 390,000; AID 504327; GCN5L2 HAT assay, ThioGlo1 CoA-SH fluorescence; Q92830
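GCN5L2 (20nM final) in 50mM HEPES, 0.1mM EDTA pH 7.5, 0.01% Tween-20 was preincubated 15 min at room temperature with compound, then given ThioGlo1 (50uM), H3(1-25) peptide (75uM) and acetyl-CoA (70uM); CoA-thiol fluorescence (Ex340/Em540) was read at 0 and 20 min.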
TDP1 cell CPT: growth inhibition of DT40 Tdp1-/-;hTDP1 cells with camptothecin (screen for TDP1 inhibitors); hit rate 12% among 420,000; AID 686979; Potency, µM (highest dose often 46.2 µM), usual class: inhibitors; chicken DT40 Tdp1-/-;hTDP1 cells + 20 nM CPT, ATP luminescence, 48 h; note: nearly all actives have a fitted effect of over 55% in size
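Chicken DT40 Tdp1-/- cells stably complemented with human TDP1 were seeded at 400 cells/well in medium containing 20 nM camptothecin, exposed to pin-transferred compounds, and grown at 37 °C for at least 48 hr. Viability was read as ATP luminescence.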
VDR inhibitor: vitamin D3 receptor (human) inhibition; P11473; VDR-SRC2-3 peptide fluorescence polarization, 2 h; Potency, µM, most hits filed as inhibitors; hit rate 0.93% among 400,000
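Reagent solutions, kept cold and dark, are dispensed first; compounds are then pinned in at 23 nl, plates briefly spun, and incubated 2 h at ambient temperature. Inhibition of VDR–SRC2-3 peptide binding is read by fluorescence polarization.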
Numbers stand for hits; – = inactive; ? = inconclusive; · = not tested or not shown. Calls come from the whole dose curve; as a rule, active = well fitted curve in the direction sought with a large enough effect; inconclusive = small, poorly fitted or top-dose-only effect, or another doubt; inactive = no such curve, though single readings can be large; an effect the other way counts as inactive or inconclusive.

SMILES	DT40 TDP1 no CPT	TDP1 block	PLK1 PBD block	GCN5L2 inh	TDP1 cell CPT	VDR inhibitor
COc1ccc2ccccc2c1CNC(C)c1ccccc1 (stereo not given)	10.3µM	·	–	–	7.31µM	–
CCCCCCCCCCCCC[N+](C)(C)Cc1ccccc1	0.58µM	–	·	–	0.65µM	–
CC(C)C(=O)N1CCN(C2=NS(=O)(=O)c3ccccc32)CC1	?	–	6.7µM	–	?	–
CCn1c2ccccc2c2cc(/C=N/n3c(C)nnc3C)ccc21	?	–	–	?	?	–
N=c1n(CCN2CCCCC2)c2ccccc2n1CC(=O)c1cccc([N+](=O)[O-])c1	18µM	·	–	–	?	–
CCOc1ccc(N(CC(=O)Nc2ccccc2C(=O)NCc2ccco2)S(C)(=O)=O)cc1	–	–	–	–	–	–
O=S(=O)(c1ccc(SCc2c(F)cccc2Cl)nc1)N1CCCC1	?	·	–	·	?	·
CCOc1ccc(C(=O)NCCn2cc(SCC(=O)Nc3ccccc3)c3ccccc32)cc1	23µM	–	·	–	?	–
Cc1ccc(N2NC(=O)/C(=C/c3ccc(-c4ccc(Cl)c(C(=O)O)c4)o3)C2=O)cc1C	–	·	?	–	–	–
O=C(COc1cccc(NC(=O)c2cccc([N+](=O)[O-])c2)c1)c1ccc(F)cc1	13µM	–	–	–	?	–
CCOC(=O)c1c(C)[nH]c(C)c1S(=O)(=O)N(C)CC(=O)N1CCN(c2ccc(OC)cc2)CC1	–	–	–	–	–	–
COc1ccc(-c2cc3nc4n(c(=O)c3s2)CCC4)cc1	?	–	–	–	15µM	–
CN(C)c1ccc(/C=c2\sc3nc(-c4ccccc4)nn3c2=O)cc1	·	–	·	–	·	·
COc1cccc(C2c3[nH]c4ccccc4c3C[C@H]3C(=O)N(CCCCCO)CC(=O)N23)c1 (stereo not given in full)	–	·	–	–	–	–
Cc1ccc(S(=O)(=O)N2C[C@H]3N(C(=O)OC(C)C)N(C(=O)OC(C)C)C[C@H](OC(=O)NCc4ccccc4F)[C@@]3(O)C2)cc1	23µM	·	–	·	?	·
COc1ccc(NC(=O)CCCn2c(=O)c3cccn3c3ccccc32)c(OC)c1	10.3µM	–	·	–	13µM	–
Cc1nc2c(c3c1[nH]c1ccccc13)C(O)CC(C)(C)C2 (stereo not given)	?	–	–	–	18.4µM	–
COc1cc(NC(=O)c2ccc(Cl)cc2)c(OC)cc1NC(=O)CN1CCOCC1	?	–	–	–	?	–
O=C(CSc1nc2ccccc2c(=O)[nH]1)c1ccc(O)cc1O	?	–	–	–	13µM	–
Cc1cccc2[nH]cc(/C=C3/C=Nc4ccccc43)c12	4µM	·	·	·	7.9µM	·
O=C(Cc1ccccc1)Nc1nc2ccccc2[nH]1	7.31µM	–	–	–	13µM	–
Cc1cccc(C)c1OCCCn1c(CCNC(=O)C2CCCCC2)nc2ccccc21	18µM	–	·	–	15µM	–
CCn1c(SCC(=O)Nc2nc(-c3ccccc3)cs2)nc2c1c(=O)n(C)c(=O)n2C	–	–	–	–	–	–
CCOC(=O)c1scc(-c2ccccc2)c1S(=O)(=O)Nc1cc(OC)cc(OC)c1	?	–	·	–	?	–
COc1ccc(-c2nc3c(c(SC)n2)Cc2c(CO)cnc(C)c2O3)cc1	–	–	·	–	–	–
SMILES	DT40 TDP1 no CPT	TDP1 block	PLK1 PBD block	GCN5L2 inh	TDP1 cell CPT	VDR inhibitor
COc1ccc(-c2cnc(SCC(=O)Nc3nc(C(C)(C)C)cs3)n2Cc2ccco2)cc1	21µM	–	–	–	?	–
Cc1c(C(=O)NNC(=O)c2ccccc2O)oc2ccccc12	?	·	–	·	?	·
CC(=O)Nc1ccc2nc(SCCOc3ccccc3Cl)sc2c1	23µM	–	·	–	?	–
Cc1cc(C)c(OCCCCn2cnc3ccccc3c2=O)c(C)c1	?	–	–	–	?	–
O=C(CSc1nc2ccccc2c(=O)[nH]1)c1cccs1	16µM	–	–	–	8.2µM	–
COc1ccc(S(=O)(=O)N(C)C[C@H]2Oc3c(NC(=O)Nc4c(C)noc4C)cccc3C(=O)N([C@@H](C)CO)C[C@H]2C)cc1	?	–	–	–	–	–
CCOC(=O)C1(C)CCCCN1C(=O)c1cccc(Cl)c1 (stereo not given)	14.6µM	·	–	·	20.6µM	·
Cc1ccc(CCNC(=O)Cc2ccc(NC3=NC4CS(=O)(=O)CC4S3)cc2)cc1 (stereo not given)	–	·	–	–	–	–
Cc1ccc2oc(-c3cccc(NC(=O)COc4ccc(Cl)cc4C)c3C)nc2c1	–	·	·	·	–	·
COc1ccc2cc1Oc1cc3c(cc1OC)CC[N+](C)(C)C3Cc1ccc(cc1)Oc1c(OC)c(OC)cc3c1C(C2)[N+](C)(C)CC3 (stereo not given)	·	·	·	20µM	·	–
COc1cc(C(=O)NCCc2csc(-c3ccc(Cl)cc3)n2)cc(OC)c1OC	21µM	–	·	–	?	–
Cc1ccc(C(=O)Cc2ccccc2)cc1	–	·	–	·	–	–
COc1cc(OC)c(OC)cc1CCC(C)NCCC(c1ccccc1)c1ccccc1 (stereo not given)	5.8µM	·	–	–	6.5µM	–
COc1ccc(C(=O)CC2(O)C(=O)N(Cc3cccc(C(F)(F)F)c3)c3ccccc32)cc1 (stereo not given)	·	–	·	–	·	–
CC(C)(C)c1nnc(NC(=O)C2CCN(C(=O)c3ccccc3)CC2)s1	?	·	·	·	14µM	–
CCOC(=O)c1csc(NC(=O)c2cc3ccccc3o2)n1	–	–	–	–	–	–
COc1cc(SC)ccc1C(=O)Nc1cccc(C)n1	5.8µM	–	–	–	?	–
CCOc1ccc(C(=O)OCc2cc(=O)n3nc(C4CCCCC4)sc3n2)cc1	16µM	–	·	–	?	–
CCN1CCN(CC(=O)Nc2ccc(C(C)=O)cc2)CC1	–	·	–	–	–	–
COc1cccc(N(CC(=O)Nc2cccc(C(C)=O)c2)S(C)(=O)=O)c1	–	–	–	?	–	–
COc1cc(C(CCN2CCCC(C)C2)c2c(OC)cc(OC)c3c(C)cc(=O)oc23)cc(OC)c1OC (stereo not given)	·	–	·	·	·	–
Cn1cnc([N+](=O)[O-])c1NCc1ccccc1	–	·	–	–	–	–
COc1ccc(C)cc1-n1cnc2cc(C(=O)NC3CCCCCC3)ccc21	?	–	·	–	?	–
